Values joined by “and” are separate entries in the source; they are usually repeats but may differ in a detail not shown here. Equal values may be shown once. A number with no mark means an inactive call. Records with an inconclusive call do not appear. Entries that show only a call come without a potency. Active and inactive are the calls of the source. Unless noted, calls follow the shape of the dose curve; as a rule, active = well fitted curve in the direction sought with a large enough effect in the repeat runs; inconclusive = weak or mixed curves; inactive = no such curve, though single readings can be large; an effect the other way counts as inactive or inconclusive.
Assays:
[1] = qHTS assay to identify small molecule HDAC inhibitors (AID 1259364); also: top concentration of the series differs between compounds; nearly all actives have a fitted effect of over 45% in size
In short: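 Luminescence from a cell-permeant luminogenic class I/II HDAC substrate reports endogenous deacetylase activity in intact HCT-116 cells treated with compounds for 2 h.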

[2] = qHTS assay to identify small molecule HDAC inhibitors - cell viability counter screen (AID 1259365); also: nearly all actives have a fitted effect of over 50% in size; also: potency is read from the fitted curve at half-maximal effect
In short: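 Following a 2hr exposure of overnight-plated wild-type HCT-116 cells to DMSO-delivered compounds, CellTiter-Glo was added and luminescence recorded after 30min at room temperature.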

[3] = qHTS assay to identify small molecule agonists of the sonic hedgehog signaling (Shh) pathway - cell viability counter screen (AID 1259366); also: nearly all actives have a fitted effect of over 50% in size; also: potency is read from the fitted curve at half-maximal effect
In short: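 After a 4hr attachment at 37C, NIH/3T3 cells bearing an integrated Gli1-driven luciferase reporter were dosed with compounds. Treatment lasted 24hr, with the final hour including CellTiter-Fluor for a fluorescence viability measurement.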

[4] = qHTS assay to identify small molecule antagonists of the sonic hedgehog signaling (Shh) pathway - cell viability counter screen (AID 1259367); also: nearly all actives have a fitted effect of over 55% in size; also: potency is read from the fitted curve at half-maximal effect
In short: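 Cells: 3T3 Gli1-Luc, 2,000/well, 4 hr pre-incubation. Compounds in DMSO, then conditioned medium. Incubation 24 hr, 37C, 5% CO2. CellTiter-Fluor at 23 hr, 1 hr, fluorescence.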

[5] = qHTS assay to identify small molecule agonists of the sonic hedgehog signaling (Shh) pathway (AID 1259368; calls by dose curve;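 also: NIH/3T3-derived 3T3Gli1-Luc cells carrying a stable Gli1-driven firefly luciferase reporter; series mostly up to about 92 µM; nearly all actives have a fitted effect of over 15% in size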)
In short: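 3T3Gli1-Luc (NIH/3T3 clone, stable Gli1-Luc); 4 hr pre-incubation, then cpd in DMSO 24 hr, 37 C/5% CO2; luciferase reagent 30 min RT; luminescence.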

[6] = qHTS assay to identify small molecule antagonists of the sonic hedgehog signaling (Shh) pathway (AID 1259369; calls by dose curve; also: nearly all actives have a fitted effect of over 45% in size; also: potency is read from the fitted curve at half-maximal effect)
In short: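 3T3Gli1-Luc, conditioned-medium-stimulated, 24hr cpd, 37C/5% CO2; Gli1-driven firefly Luc luminescence after 30min RT with luciferase reagent. Cells plated 4hr before cpd.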

[7] = qHTS assay to identify small molecule agonists of the androgen receptor (AR) signaling pathway in the presence of an antagonist - cell viability counter screen (AID 1259379); also: nearly all actives have a fitted effect of over 25% in size; also: potency is read from the fitted curve at half-maximal effect
In short: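 Cells: MDA-kb2 (MMTV-luc, AR and GR elements), 3,000/well, 5 hr settle. Added: nilutamide 3.0uM final, then compounds (15 conc.). Incubation: 16 hr, 37C, no CO2. Read-out: CellTiter-Fluor, 1 hr, fluorescence.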

[8] = qHTS assay to identify small molecule agonists of the estrogen receptor beta (ER-beta) signaling pathway - cell viability counter screen (AID 1259380); also: nearly all actives have a fitted effect of over 30% in size; also: potency is read from the fitted curve at half-maximal effect
In short: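 HEK293T ER-beta-UAS-bla; 2% CS-FBS; 6 hr pre-plate, 16 hr cpd at 37C/5% CO2; LiveBLAzer read first, then CellTiter-Glo 30 min RT, luminescence.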

[9] = qHTS assay to identify small molecule antagonists of the estrogen receptor beta (ER-beta) signaling pathway - cell viability counter screen (AID 1259382); also: nearly all actives have a fitted effect of over 55% in size; also: potency is read from the fitted curve at half-maximal effect
In short: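 Cells: ER-beta-UAS-bla HEK293T, 2,000/well, 2% CS-FBS, 6 hr settle. Cpd + E2 (1nM final), 16 hr, 37C/5% CO2. Bla FRET substrate 2 hr RT, then CellTiter-Glo 30 min RT, luminescence.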

[10] = qHTS assay to identify small molecule agonists or antagonists of the thyroid stimulating hormone receptor (TSHR) signaling pathway - wild type cell line counter screen (AID 1259384; calls by dose curve)
In short: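 Counter screen in untransfected Hek293: compounds (15-point titration, triplicate) plus phosphodiesterase inhibitor Ro20-1724 added after 18 h plating; 30 min RT. Intracellular cAMP via competitive d2/cryptate immunoassay, 1 h incubation.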

[11] = target: Thyrotropin receptor (Homo sapiens) (UniProt P16473); assay: qHTS assay to identify small molecule antagonists of the thyroid stimulating hormone receptor (TSHR) signaling pathway (AID 1259385; calls by dose curve; also: nearly all actives have a fitted effect of over 20% in size; also: potency is read from the fitted curve at half-maximal effect)
Sequence of Thyrotropin receptor (Homo sapiens) (P16473 whole entry, looked up): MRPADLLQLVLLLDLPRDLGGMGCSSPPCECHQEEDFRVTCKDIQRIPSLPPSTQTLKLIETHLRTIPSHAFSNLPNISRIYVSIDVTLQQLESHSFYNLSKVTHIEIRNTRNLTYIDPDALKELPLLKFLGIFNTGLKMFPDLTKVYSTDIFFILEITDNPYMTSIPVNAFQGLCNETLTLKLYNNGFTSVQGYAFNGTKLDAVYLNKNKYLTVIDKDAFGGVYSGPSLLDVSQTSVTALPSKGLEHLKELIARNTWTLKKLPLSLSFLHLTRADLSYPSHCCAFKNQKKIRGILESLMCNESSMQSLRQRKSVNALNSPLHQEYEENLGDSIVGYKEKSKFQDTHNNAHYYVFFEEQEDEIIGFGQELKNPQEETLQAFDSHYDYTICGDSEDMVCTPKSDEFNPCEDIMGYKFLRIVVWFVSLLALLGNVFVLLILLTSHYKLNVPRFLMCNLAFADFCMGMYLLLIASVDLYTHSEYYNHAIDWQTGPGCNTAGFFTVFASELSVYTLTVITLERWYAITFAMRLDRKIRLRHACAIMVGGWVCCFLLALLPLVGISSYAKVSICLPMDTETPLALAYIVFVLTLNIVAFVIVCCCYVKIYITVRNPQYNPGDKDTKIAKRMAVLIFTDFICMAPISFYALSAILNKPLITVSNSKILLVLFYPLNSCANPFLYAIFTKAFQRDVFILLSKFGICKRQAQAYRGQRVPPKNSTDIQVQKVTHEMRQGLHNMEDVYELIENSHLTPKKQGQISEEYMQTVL
In short: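 Antagonist mode: compound-treated TSHR-expressing HEK293 cells were stimulated with 1.5 ng/mL TSH (final) in presence of Ro20-1724 for 30 min at RT. HTRF cAMP detection after 1 h; each compound tested at 15 concentrations, triplicate.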

[12] = qHTS assay to identify small molecule agonists of the estrogen receptor alpha (ER-alpha) signaling pathway in the presence of an antagonist - cell viability counter screen (AID 1259386);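 also: cells exposed to compounds for 22 h at 37 °C before the viability read; nearly all actives have a fitted effect of over 30% in size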; also: potency is read from the fitted curve at half-maximal effect
In short: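 VM7Luc4E2, stripped-serum pre-culture 5 d; 24hr plating; +ICI-182,780 10.0nM final; cpds 15 conc, 22hr, 37C/5% CO2; CellTiter-Fluor added at 21hr, fluorescence 1hr later.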

[13] = qHTS assay to identify small molecule phospholipidosis (PLD) inducers (AID 1259344; active = well fitted curve in the direction sought with a large enough effect; an effect the other way counts as inactive or inconclusive)
In short: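 Phospholipidosis is scored by imaging LipidTOX-stained pits in HepG2 cells exposed to compound for 24 h at 37 C; pit counts and integrated intensities per well and per cell serve as outputs.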

[14] = target: Estrogen receptor beta (Homo sapiens) (UniProt Q92731); assay: qHTS assay to identify small molecule agonists of the estrogen receptor beta (ER-beta) signaling pathway (AID 1259377; active = well fitted activation curve with a large enough effect in the signal ratio in the repeat runs, not every such curve was filed as active; the % refers to the signal ratio)
Sequence of Estrogen receptor beta (Homo sapiens) (Q92731 whole entry, looked up): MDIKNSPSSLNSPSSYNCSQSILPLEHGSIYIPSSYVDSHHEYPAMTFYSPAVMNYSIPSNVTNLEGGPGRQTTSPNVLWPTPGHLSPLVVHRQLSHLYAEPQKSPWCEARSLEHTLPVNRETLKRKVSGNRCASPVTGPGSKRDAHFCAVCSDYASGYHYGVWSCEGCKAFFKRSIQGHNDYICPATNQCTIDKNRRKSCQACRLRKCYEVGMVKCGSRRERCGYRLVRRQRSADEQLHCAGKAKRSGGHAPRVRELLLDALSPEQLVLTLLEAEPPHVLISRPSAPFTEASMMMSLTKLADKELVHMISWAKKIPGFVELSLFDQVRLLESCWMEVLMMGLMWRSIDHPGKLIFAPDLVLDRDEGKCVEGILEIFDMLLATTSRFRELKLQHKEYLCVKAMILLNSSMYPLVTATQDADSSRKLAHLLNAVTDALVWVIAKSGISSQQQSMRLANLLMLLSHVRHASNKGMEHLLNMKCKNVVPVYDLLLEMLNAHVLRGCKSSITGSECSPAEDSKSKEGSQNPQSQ
In short: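 In HEK293T cells bearing a UAS-beta-lactamase reporter under ER-beta control, DMSO-delivered compounds were incubated for 16 hr at 37C. Activity was detected as fluorescence 2 hours after LiveBLAzer B/G FRET substrate addition.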

[15] = target: Estrogen receptor beta (Homo sapiens) (UniProt Q92731); assay: qHTS assay to identify small molecule antagonists of the estrogen receptor beta (ER-beta) signaling pathway (AID 1259378; active = well fitted inhibition curve with a large enough effect in the signal ratio in the repeat runs, not every such curve was filed as active; the % refers to the signal ratio; also: potency is read from the fitted curve at half-maximal effect)
In short: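 Antagonist mode: compounds added to beta-lactamase reporter HEK293T ER-beta-UAS cells stimulated with E2 (1nM final), 16 hr at 37C. LiveBLAzer B/G FRET substrate, 2 hours room temperature, fluorescence read-out.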

[16] = target: Androgen receptor (Homo sapiens) (UniProt P10275); assay: qHTS assay to identify small molecule agonists of the androgen receptor (AR) signaling pathway in the presence of an antagonist (AID 1259381; calls by dose curve; also: nearly all actives have a fitted effect of over 15% in size)
Sequence of Androgen receptor (Homo sapiens) (P10275 whole entry, looked up): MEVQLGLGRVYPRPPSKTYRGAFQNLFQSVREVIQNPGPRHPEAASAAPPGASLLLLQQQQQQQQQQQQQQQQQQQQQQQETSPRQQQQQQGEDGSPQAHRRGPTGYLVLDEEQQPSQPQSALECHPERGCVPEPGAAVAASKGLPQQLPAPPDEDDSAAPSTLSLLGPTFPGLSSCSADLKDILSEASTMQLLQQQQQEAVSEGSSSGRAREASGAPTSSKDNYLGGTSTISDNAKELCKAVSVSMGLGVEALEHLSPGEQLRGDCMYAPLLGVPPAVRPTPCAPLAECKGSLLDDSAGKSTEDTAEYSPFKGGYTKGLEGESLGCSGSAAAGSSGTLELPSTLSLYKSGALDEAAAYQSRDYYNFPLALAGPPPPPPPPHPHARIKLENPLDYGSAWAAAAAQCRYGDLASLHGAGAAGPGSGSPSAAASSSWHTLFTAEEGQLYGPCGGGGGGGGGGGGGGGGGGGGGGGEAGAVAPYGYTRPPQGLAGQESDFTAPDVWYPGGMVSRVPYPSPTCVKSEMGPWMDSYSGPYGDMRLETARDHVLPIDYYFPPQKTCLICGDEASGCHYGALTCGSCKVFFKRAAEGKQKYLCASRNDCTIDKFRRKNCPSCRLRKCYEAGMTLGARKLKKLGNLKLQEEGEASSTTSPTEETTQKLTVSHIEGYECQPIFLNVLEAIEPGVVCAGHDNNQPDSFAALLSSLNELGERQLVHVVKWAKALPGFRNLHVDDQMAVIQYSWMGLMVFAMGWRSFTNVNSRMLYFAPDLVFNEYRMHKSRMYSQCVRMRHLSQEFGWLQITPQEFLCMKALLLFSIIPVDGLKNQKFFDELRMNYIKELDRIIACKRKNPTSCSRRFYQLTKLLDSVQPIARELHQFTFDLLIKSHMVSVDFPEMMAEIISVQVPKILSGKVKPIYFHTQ
In short: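 MDA-kb2 cells, 3,000/well, rested 5hr at 37C/0% CO2 → nilutamide 3.0uM final or buffer → compounds, 15 conc. → 16hr at 37C → ONE-Glo, 30min RT → luminescence.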

[17] = target: Estrogen receptor (Homo sapiens) (UniProt P03372); assay: qHTS assay to identify small molecule agonists of the estrogen receptor alpha (ER-alpha) signaling pathway in the presence of an antagonist (AID 1259383; calls by dose curve; also: top concentration of the series differs between compounds; nearly all actives have a fitted effect of over 15% in size)
Sequence of Estrogen receptor (Homo sapiens) (P03372 whole entry, looked up): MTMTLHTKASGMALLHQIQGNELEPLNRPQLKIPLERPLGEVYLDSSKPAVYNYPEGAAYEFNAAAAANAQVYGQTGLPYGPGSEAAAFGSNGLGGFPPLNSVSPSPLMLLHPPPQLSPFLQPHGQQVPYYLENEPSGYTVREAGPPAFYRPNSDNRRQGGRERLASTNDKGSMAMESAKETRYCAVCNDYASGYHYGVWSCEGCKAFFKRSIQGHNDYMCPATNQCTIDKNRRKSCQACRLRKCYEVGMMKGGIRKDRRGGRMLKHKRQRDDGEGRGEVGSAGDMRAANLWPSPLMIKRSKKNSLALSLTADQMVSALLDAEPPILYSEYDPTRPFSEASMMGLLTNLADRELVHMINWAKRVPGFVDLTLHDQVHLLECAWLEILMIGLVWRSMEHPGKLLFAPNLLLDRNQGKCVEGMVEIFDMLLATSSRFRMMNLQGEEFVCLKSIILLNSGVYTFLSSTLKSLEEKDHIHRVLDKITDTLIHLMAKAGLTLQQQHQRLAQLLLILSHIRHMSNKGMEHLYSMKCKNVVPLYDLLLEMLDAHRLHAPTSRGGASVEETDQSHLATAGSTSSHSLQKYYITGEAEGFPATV
In short: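 VM7Luc4E2, endog. ER-alpha + 4×ERE-luc; charcoal-stripped FBS, phenol red-free, 5 d; 24hr plating; +10.0nM ICI-182,780 (final); cpds 15 conc, 22hr, 37C/5% CO2; ONE-Glo luminescence.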

[18] = target: Progesterone receptor (Homo sapiens) (UniProt P06401); assay: qHTS assay to identify small molecule agonists of the progesterone receptor (PR) signaling pathway (AID 1346784; calls by dose curve; also: nearly all actives have a fitted effect of over 30% in size)
Sequence of Progesterone receptor (Homo sapiens) (P06401 whole entry, looked up): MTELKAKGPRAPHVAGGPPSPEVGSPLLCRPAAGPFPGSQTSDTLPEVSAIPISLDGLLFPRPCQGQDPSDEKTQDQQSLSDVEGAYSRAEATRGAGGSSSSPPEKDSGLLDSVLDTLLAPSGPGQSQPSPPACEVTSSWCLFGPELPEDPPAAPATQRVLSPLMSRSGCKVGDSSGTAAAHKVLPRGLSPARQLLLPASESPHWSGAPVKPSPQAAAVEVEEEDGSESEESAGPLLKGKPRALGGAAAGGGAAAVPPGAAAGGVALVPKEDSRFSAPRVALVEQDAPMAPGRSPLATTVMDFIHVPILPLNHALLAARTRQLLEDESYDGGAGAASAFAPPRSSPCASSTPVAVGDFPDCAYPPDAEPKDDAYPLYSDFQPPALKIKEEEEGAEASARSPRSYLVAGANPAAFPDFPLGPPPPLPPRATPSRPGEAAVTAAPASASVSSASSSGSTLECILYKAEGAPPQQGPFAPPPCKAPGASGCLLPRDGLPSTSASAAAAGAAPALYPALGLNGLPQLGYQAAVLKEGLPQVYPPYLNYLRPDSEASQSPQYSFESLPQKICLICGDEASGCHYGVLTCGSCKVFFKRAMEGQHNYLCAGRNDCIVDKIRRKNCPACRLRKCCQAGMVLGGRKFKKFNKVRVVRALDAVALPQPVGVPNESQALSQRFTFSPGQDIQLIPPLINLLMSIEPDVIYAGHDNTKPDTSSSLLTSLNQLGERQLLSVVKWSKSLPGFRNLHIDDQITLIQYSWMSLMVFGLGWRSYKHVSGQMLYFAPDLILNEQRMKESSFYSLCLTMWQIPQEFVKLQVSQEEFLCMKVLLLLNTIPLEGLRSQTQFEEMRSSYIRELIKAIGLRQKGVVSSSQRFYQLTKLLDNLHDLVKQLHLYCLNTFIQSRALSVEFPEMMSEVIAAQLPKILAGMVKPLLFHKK
In short: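 Using charcoal-stripped serum (2%) to limit endogenous steroids, PR-UAS-bla HEK 293T cells received compounds for 16 hr at 37C after 6 hr plating; beta-lactamase FRET fluorescence was recorded following 2 hr substrate loading at room temperature.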

[19] = target: Estrogen receptor (Homo sapiens) (UniProt P03372); assay: qHTS assay to identify small molecule antagonists of the estrogen receptor alpha (ER-alpha) signaling pathway using the BG1 cell line in the presence of 0.1 nM 17-beta-estradiol (AID 1259244); also: potency is read from the fitted curve at half-maximal effect; nearly all actives have a fitted effect of over 50% in size
In short: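 Cells: VM7Luc4E2, endogenous ER-alpha, 4x ERE-luc stable. Pre-culture 5 d, phenol red-free, charcoal-stripped FBS. Plated 24 h, compound + E2 0.1 nM final, 22 h 37C/5% CO2. Readout ONE-Glo luminescence.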

Structure (SMILES) | Potency [1] | Potency [2] | Potency [3] | Potency [4] | Potency [5] | Potency [6] | Potency [7] | Potency [8] | Potency [9] | outcome [10] | Potency [11] | Potency [12] | Potency [13] | Potency [14] | Potency [15] | Potency [16] | Potency [17] | outcome [18] | Potency [19]
CCNc1nc(NC(C)CC)nc(OC)n1 (centres undefined) | inactive | inactive | inactive | inactive | inactive | 30.6 µM (active) | inactive | inactive | inactive | inactive | inactive | inactive | – | – | – | – | – | – | –
COc1ccccc1OCCNCC(O)COc1cccc2[nH]c3ccccc3c12 (centres undefined) | inactive | inactive | 26.6 µM (active) | – | inactive | 21.1 µM (active) | 29.8 µM (active) | 9.44 µM (active) | 11.9 µM (active) | inactive | 33.5 µM (active) | – | inactive | inactive | 7.5 µM (active) | inactive | inactive | – | –
CCCCCCCCCCCC(=O)N(CC)CC | inactive | inactive | inactive | inactive | inactive | inactive | – | inactive | inactive | – | – | inactive | – | – | – | – | – | inactive | –
Clc1ccccc1CN1CCc2sccc2C1 | inactive | – | inactive | inactive | inactive | inactive | inactive | – | inactive | – | – | inactive | inactive | – | – | – | – | – | –
O=C(O)CCCCCCC(=O)O | inactive | inactive | inactive | inactive | inactive | inactive | inactive | inactive | inactive | inactive | inactive | inactive | – | inactive | inactive | – | – | – | –
C/C=C/c1ccc(OC)c(OC)c1 | inactive | inactive | inactive | inactive | inactive | inactive | inactive | inactive | inactive | – | inactive | inactive | – | inactive | inactive | – | – | – | –
O=C1c2c(O)ccc([N+](=O)[O-])c2C(=O)c2c([N+](=O)[O-])ccc(O)c21 | – | 21.5 µM (active) | 17.1 µM (active) | 10.8 µM (active) | inactive | 1.52 µM (active) | 27.1 µM (active) | 15.2 µM (active) | 17.1 µM (active) | – | inactive | 24.1 µM (active) | – | inactive | – | – | inactive | – | 27.1 µM (active)
CC(C)c1ccc(O)c(C(C)C)c1 | inactive | inactive | inactive | inactive | inactive | inactive | inactive | – | inactive | – | inactive | inactive | – | inactive | inactive | – | inactive | inactive | –
CCCCC(CC)COC(=O)c1ccc(O)cc1 (centres undefined) | inactive | inactive | inactive | 54.3 µM (active) | inactive | 43.3 µM (active) | inactive | 61.1 µM (active) | 68.6 µM (active) | inactive | inactive | – | – | inactive | 21.6 µM (active) and 21.7 µM (active) | – | – | inactive | –
O=C1c2c(O)ccc(O)c2C(=O)c2c(NCCNCCO)ccc(NCCNCCO)c21 | inactive | inactive | 21.1 µM (active) | 23.7 µM (active) | inactive | 0.0473 µM (active) | – | inactive | inactive | – | – | 26.6 µM (active) | inactive | inactive | – | – | – | – | –
C=CC(C)C#N (centres undefined) | inactive | inactive | inactive | inactive | inactive | inactive | inactive | inactive | inactive | – | – | inactive | – | – | – | – | – | inactive | –
[O]=[Zr] | inactive | inactive | – | inactive | inactive | inactive | inactive | inactive | inactive | inactive | inactive | inactive | – | – | – | – | – | inactive | –
CCCCCCCCCC(=O)N(C)C | – | – | – | inactive | inactive | – | inactive | inactive | inactive | inactive | inactive | inactive | – | inactive | inactive | – | – | inactive | –
CCOC(=O)CN | inactive | – | inactive | inactive | inactive | inactive | inactive | inactive | inactive | – | inactive | inactive | – | – | – | – | – | inactive | –
CN(C)CCCN1c2ccccc2CCc2ccccc21 | inactive | – | – | inactive | inactive | 8.63 µM (active) and 4.73 µM (active) | – | 30.6 µM (active) and 23.7 µM (active) | 27.3 µM (active) and 23.7 µM (active) | – | – | inactive | – | – | – | – | – | – | –
CC(C)(C)c1cc(/C=C2\SC(=N)NC2=O)cc(C(C)(C)C)c1O | inactive | inactive | inactive | inactive | inactive | – | – | – | inactive | inactive | inactive | – | – | inactive | 21.7 µM (active) | – | inactive | – | –
Cc1cccc(Br)c1 | inactive | inactive | inactive | – | inactive | 27.4 µM (active) | inactive | 27.4 µM (active) | – | inactive | inactive | inactive | – | – | – | – | – | inactive | –
Nc1cc(Cl)c([N+](=O)[O-])cc1O | inactive | inactive | – | – | inactive | – | 48.2 µM (active) | inactive | inactive | inactive | inactive | 54 µM (active) | – | – | – | – | inactive | inactive | –
O=C1NCN(c2ccccc2)C12CCN(CCCC(c1ccc(F)cc1)c1ccc(F)cc1)CC2 | inactive | inactive | – | – | inactive | – | 29.8 µM (active) | – | 26.6 µM (active) | inactive | inactive | inactive | – | inactive | 18.8 µM (active) | – | – | – | –
O=C1Nc2ccc(Cl)cc2[C@@](C#CC2CC2)(C(F)(F)F)O1 | inactive | inactive | inactive | inactive | inactive | – | inactive | – | – | inactive | inactive | inactive | – | inactive | 23.7 µM (active) | – | inactive | – | –
C=C(C)C(=O)OCCC[Si](Cl)(Cl)Cl | inactive | – | inactive | inactive | inactive | – | inactive | inactive | inactive | – | inactive | inactive | – | inactive | inactive | – | – | inactive | –
Cc1c(C)n(Cc2ccccc2)c2ccc(C(=O)OCCN(C)C)cc12 | – | inactive | – | inactive | inactive | 6.68 µM (active) | – | – | – | inactive | inactive | inactive | – | inactive | 23.7 µM (active) | – | – | inactive | –

Source: PubChem BioAssay (Tox21)
